Data reported in PubChem BioAssay AID1347146 (National Center for Advancing Translational Sciences (NCATS), 2019).
Results filed as inconclusive are left out. Entries that show only a call come without a potency. Calls of active or inactive are those of the source. Calls follow the shape of the dose curve; as a rule, active = well fitted inhibition curve with a large enough effect; inconclusive = small, poorly fitted or top-dose-only effect; inactive = no such curve, though single readings can be large or run the other way.
Potency is read from the fitted curve at half-maximal effect.

The compounds below were run against Nicotinamide N-methyltransferase (Homo sapiens) (UniProt P40261) (assay: qHTS Assay for Inhibitors of N-terminal methyltransferase 1 (NTMT1): NNMT MTaseGlo counterscreen assay). Conditions: NNMT enzyme, MTase-Glo luminescence counterscreen; series mostly up to 57.1 µM.
Nicotinamide N-methyltransferase (Homo sapiens), sequence (P40261 whole entry, looked up): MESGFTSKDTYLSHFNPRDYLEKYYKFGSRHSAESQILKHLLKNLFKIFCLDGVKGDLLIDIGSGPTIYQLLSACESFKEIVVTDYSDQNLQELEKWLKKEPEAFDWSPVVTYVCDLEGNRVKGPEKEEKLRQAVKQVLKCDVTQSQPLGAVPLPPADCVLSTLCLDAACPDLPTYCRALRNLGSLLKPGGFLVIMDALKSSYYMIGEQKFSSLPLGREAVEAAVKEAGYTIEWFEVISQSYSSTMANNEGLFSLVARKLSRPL
How it was run: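 Luminescent MTase-Glo read-out of SAH from nicotinamide methylation: 1 µM nicotinamide, 100 µM SAM, 125 nM NNMT, 30 min RT after ~15 min compound preincubation. Values normalized to no-enzyme/DMSO controls, Hill-fitted.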
In the case of `COc1cc2nc(N3CCOCC3)nc(NC(C)C)c2cc1OC`, the Potency was “inactive”. In the case of `Nc1ccc(CCNc2ncnc3c2ncn3C2OC(CO)C(O)C2O)cc1` (stereo not drawn), the Potency was “inactive”. With `Nc1nc2ccc(Cl)cc2c2nc(-c3ccco3)nn12` the Potency was “inactive”. With `CCC(CC)n1ccc2c(C(=O)NCc3c(C)cc(C)[nH]c3=O)cc(C#N)cc21` the Potency was “inactive”. With `OCCNc1ncnc2c1ncn2[C@@H]1O[C@@H](CO)[C@H](O)[C@@H]1O` the Potency was “inactive”. In the case of `Nc1ncnc2c1[nH]c(=S)n2C1OC(CO)C(O)C1O` (stereo not drawn), the Potency was “inactive”. With `CN(C)c1ccc(/C=C2\C(=O)Nc3ccccc32)cc1` the Potency was 10 µM (active). In the case of `Oc1cc2c(cc1O)C(c1ccccc1)CNCC2` (stereo not drawn), the Potency was “inactive”. `C=CCN1CCc2cc(O)c(O)cc2[C@H](c2ccccc2)C1` was tested, and the Potency was “inactive”. In the case of `COc1cc2nc(N3CCCN(C)CC3)nc(NC3CCN(Cc4ccccc4)CC3)c2cc1OC`, the Potency was “inactive”. In the case of `COc1ccccc1N1CCN(CCN2C(=O)CC3(CCCC3)CC2=O)CC1`, the Potency was “inactive”. For `CN(C)CCCC1(c2ccc(F)cc2)OCc2cc(C#N)ccc21` (stereo not drawn), the Potency was “inactive”. In the case of `NCC(O)C1CCCCCCC1` (stereo not drawn), the Potency was “inactive”. In the case of `COc1cc(CNC(=O)CCCCCCC(C)C)ccc1O`, the Potency was “inactive”. `CC1=C(\C=C/C(C)=C/C=C\C(C)=C\C(=O)O)C(C)(C)CCC1` was tested, and the Potency was “inactive”. With `Oc1ccc2ccccc2c1SSc1c(O)ccc2ccccc12` the Potency was “inactive”. With `O=c1c(O)c(-c2ccc(O)c(O)c2)oc2cc(O)cc(O)c12` the Potency was “inactive”. With `CCN1CCC[C@H]1CNC(=O)c1cc(S(N)(=O)=O)ccc1OC` the Potency was “inactive”. For `Cc1ccccc1CNc1ncnc2c1ncn2[C@@H]1O[C@H](CO)[C@@H](O)[C@H]1O`, the Potency was “inactive”. In the case of `C[C@](Cc1ccc(O)c(O)c1)(NN)C(=O)O`, the Potency was “inactive”. For `O=c1[nH]c(=S)[nH]c(-c2ccccc2)c1Cc1c(O)ccc2ccccc12`, the Potency was “inactive”. For `Cc1cc(C)c(/C=C2\C(=O)Nc3ccccc32)[nH]1`, the Potency was “inactive”. For `Cc1cccc(/C=C/c2ccccc2)n1`, the Potency was “inactive”. `COc1cc(/C=C(\C#N)C(=O)Nc2nnc(C(F)(F)F)s2)ccc1OCc1ccc(C(F)(F)F)cc1C(F)(F)F` was tested, and the Potency was “inactive”. With `NC(Cc1c[nH]c2ccc(O)cc12)C(=O)O` (stereo not drawn) the Potency was “inactive”. With `Cc1cc(O)c2c(c1)C(=O)c1cc(O)cc(O)c1C2=O` the Potency was “inactive”. For `O=C(N[C@@H](Cc1ccccc1)C(=O)CCl)OCc1ccccc1`, the Potency was “inactive”. For `OCC1OC(n2cnc3c(NCc4ccco4)ncnc32)C(O)C1O` (stereo not drawn), the Potency was “inactive”. In the case of `Cc1cc2nc3c(=O)[nH]c(=O)nc-3n(C[C@H](O)[C@H](O)[C@H](O)COP(=O)(O)OP(=O)(O)OC[C@H]3O[C@@H](n4cnc5c(N)ncnc54)[C@H](O)[C@H]3O)c2cc1C`, the Potency was “inactive”. `CN(C)CCCc1cc(C(=O)Nc2ccc(-c3ccncc3)cc2)ccc1O` was tested, and the Potency was “inactive”. For `CC(C)=CCNc1ncnc2c1ncn2[C@@H]1O[C@H](CO)[C@@H](O)[C@H]1O`, the Potency was “inactive”. In the case of `CNC(=O)c1cnn(-c2nc(N)c3ncn([C@@H]4O[C@H](CO)[C@@H](O)[C@H]4O)c3n2)c1`, the Potency was “inactive”. With `CC#C[C@]1(O)CC[C@H]2[C@@H]3CCC4=CC(=O)CCC4=C3[C@@H](c3ccc(N(C)C)cc3)C[C@@]21C` the Potency was “inactive”. In the case of `O=C(/C=C/c1ccc(O)c(O)c1)OCCc1ccccc1`, the Potency was “inactive”. `CN(C)C(=O)/N=N/C(=O)N(C)C` was tested, and the Potency was “inactive”. With `OCCN1CCN(CC/C=C2/c3ccccc3Sc3ccc(C(F)(F)F)cc32)CC1` the Potency was “inactive”. `O=c1cc(-c2ccccc2)oc2c(O)c(O)ccc12` was tested, and the Potency was “inactive”. For `CN=c1nc(-c2ccccc2)n(-c2ccccc2)s1`, the Potency was “inactive”.
